Results published in PubChem BioAssay (NCATS).
Inconclusive results are not listed. The source made the active and inactive calls. Calls come from the whole dose curve; as a rule, active = well fitted curve in the direction sought with a large enough effect; inconclusive = small, poorly fitted or top-dose-only effect, or another doubt; inactive = no such curve, though single readings can be large; an effect the other way counts as inactive or inconclusive.

Columns and labels:
HEK293 = experiment: Cytotoxic Profiling of Annotated Libraries Using Quantitative High-Throughput Screening (AID 1296008); conditions: Five cell lines viability, CellTiter-Glo ATP luminescence, 48-72 h; max response: hits give low values; note: nearly all actives have a fitted effect of over 60% in size; for max response: % is set by controls: 0 for no effect and ±100 for the full control effect
In short: (§1)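 Cytotoxicity was measured as CellTiter-Glo ATP luminescence, read after 10 min at room temperature. Compound treatment of the cells lasted 48 or 72 hr at 37 degrees Celsius in a qHTS format.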

HaCat [1] = experiment: as above; conditions: Five cell lines viability, CellTiter-Glo ATP luminescence, 48-72 h; max response: hits give low values
In short: as §1

KB-3-1 = experiment: as above; conditions: Five cell lines viability, CellTiter-Glo ATP luminescence, 48-72 h; max response: hits give low values
In short: as §1

NIH3T3 = experiment: as above; conditions: Five cell lines viability, CellTiter-Glo ATP luminescence, 48-72 h; max response: hits give low values
In short: as §1

CAOV3 = experiment: Primary qHTS to identify gynecologic anti-cancer compounds using libraries of approved drugs and bioactive compounds (AID 1345084); conditions: Gynecologic cancer cell panel viability, ATPlite luminescence, 48 h; series mostly up to 57.5 µM; note: nearly all actives have a fitted effect of over 55% in size
In short: (§2)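 Five-concentration response, 48 h; readout is ATP-driven luciferase luminescence.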

CASKI = experiment: as above; conditions: Gynecologic cancer cell panel viability, ATPlite luminescence, 48 h; series mostly up to 57.5 µM
In short: as §2

Es-2 = experiment: as above; conditions: Gynecologic cancer cell panel viability, ATPlite luminescence, 48 h; series mostly up to 57.5 µM
In short: as §2

HeLa = experiment: as above; conditions: Gynecologic cancer cell panel viability, ATPlite luminescence, 48 h; series mostly up to 57.5 µM
In short: as §2

Hek293T [2] = experiment: as above; conditions: Gynecologic cancer cell panel viability, ATPlite luminescence, 48 h, control line for the selectivity index; series mostly up to 57.5 µM
In short: as §2

JEG-3 = experiment: as above; conditions: Gynecologic cancer cell panel viability, ATPlite luminescence, 48 h; series mostly up to 57.5 µM
In short: as §2

HACAT [3] = experiment: qHTS assay to identify novel small-molecules to repurpose for Merkel cell carcinoma treatment (AID 1296009); conditions: MCC and control cell lines, CellTiter-Glo viability, 72 h; series mostly up to 44.8 µM; note: nearly all actives have a fitted effect of over 60% in size
In short: (§3)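 Cell viability measured by CellTiter-Glo following 72 hr compound treatment at 37 degree celsius, with NPC and MIPE libraries tested in 8- and 11-point concentration series.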

MKL-1 = experiment: as above; conditions: MCC and control cell lines, CellTiter-Glo viability, 72 h; series mostly up to 46 µM
In short: as §3

MKL-2 = experiment: as above; conditions: MCC and control cell lines, CellTiter-Glo viability, 72 h; series mostly up to 46 µM
In short: as §3

UISO = experiment: as above; conditions: MCC and control cell lines, CellTiter-Glo viability, 72 h; series mostly up to 46 µM
In short: as §3

WaGa = experiment: as above; conditions: MCC and control cell lines, CellTiter-Glo viability, 72 h; series mostly up to 46 µM
In short: as §3

C33A = experiment: Primary qHTS to identify gynecologic anti-cancer compounds using libraries of approved drugs and bioactive compounds (AID 1345084); conditions: Gynecologic cancer cell panel viability, ATPlite luminescence, 48 h; series mostly up to 57.5 µM; note: nearly all actives have a fitted effect of over 55% in size
In short: as §2

HEK293T [4] = experiment: qHTS assay to identify novel small-molecules to repurpose for Merkel cell carcinoma treatment (AID 1296009); conditions: MCC and control cell lines, CellTiter-Glo viability, 72 h; at 44.8 µM (top of the series) unless noted; note: nearly all actives have a fitted effect of over 60% in size
In short: as §3
Potency is the fitted concentration of half-maximal effect.

O=C1N=C(N2CCOCC2)CN1c1ccc(Cl)cc1
inactive: max response (HEK293) -16.9% | max response (HaCat [1]) -30.2% | max response (KB-3-1) 2.82% | max response (NIH3T3) -0.0852% | Potency (CAOV3) | Potency (CASKI) | Potency (Es-2) | Potency (HeLa) | Potency (Hek293T [2]) | Potency (JEG-3)

N#Cc1cnc2cnc(NCc3cccnc3)cc2c1Nc1ccc(F)c(Cl)c1
active: Potency (HEK293) 3.66 µM | Potency (HaCat [1]) 20.6 µM
inactive: max response (KB-3-1) -15.8% | max response (NIH3T3) -8.77% | Potency (HeLa) | Potency (JEG-3)

CN(C)C1CCN(C(=O)c2ccc(NC(=O)Nc3ccc(-c4nc(N5CCOCC5)nc(N5CCOCC5)n4)cc3)cc2)CC1
active: Potency (HEK293) 0.0517 µM | Potency (HaCat [1]) 0.116 µM | Potency (KB-3-1) 0.058 µM | Potency (NIH3T3) 0.13 µM | Potency (CASKI) 0.282 µM | Potency (HeLa) 0.562 µM | Potency (Hek293T [2]) 0.398 µM

CCOC(=O)Nc1cc(-c2ccc(C)c(NS(C)(=O)=O)c2)nn2c(C)nnc12
active: Potency (HEK293) 4.11 µM | Potency (HaCat [1]) 0.651 µM | Potency (KB-3-1) 10.3 µM | Potency (NIH3T3) 9.2 µM | Potency (Es-2) 12.6 µM

Cc1ccc(N)cc1O
inactive: outcome (HaCat [1]) | max response (KB-3-1) -6.12% | Potency (HACAT [3]) | Potency (Es-2) | Potency (HeLa) | Potency (Hek293T [2])
active: Potency (HEK293) 43.3 µM | Potency (MKL-1) 6.11 µM | Potency (MKL-2) 6.11 µM | Potency (UISO) 24.3 µM | Potency (WaGa) 6.11 µM

CCOCc1cc(OC)c(-c2ccc(C[C@H](NC(=O)c3c(F)cccc3F)C(=O)O)cc2)c(OC)c1
inactive: max response (HEK293) -1.31% | outcome (HaCat [1]) | outcome (KB-3-1) | Potency (HACAT [3]) | Potency (C33A) | Potency (CAOV3) | Potency (CASKI) | Potency (Es-2) | Potency (HeLa) | Potency (JEG-3)

Cc1nc2ccc(Oc3ccc(F)cc3)cc2c(=O)n1C[C@H]1CCCN(C(C)C)C1
inactive: max response (HEK293) -15.9% | outcome (HaCat [1]) | max response (KB-3-1) 5.64% | Potency (HACAT [3]) | Potency (C33A) | Potency (CAOV3) | Potency (CASKI) | Potency (Es-2) | Potency (HeLa) | Potency (Hek293T [2]) | Potency (JEG-3)

CCNC(=O)Nc1ncc(-c2cc(-c3c(C)cc(OC)cc3C)nc(-c3cnccn3)n2)s1
inactive: outcome (HEK293) | outcome (HaCat [1]) | max response (KB-3-1) 1.64% | Potency (HACAT [3]) | outcome (HEK293T [4]) | Potency (C33A) | Potency (CAOV3) | Potency (CASKI) | Potency (Es-2) | Potency (HeLa) | Potency (Hek293T [2]) | Potency (JEG-3)

CNC(=O)c1cc(Oc2ccc3nc(N[C@@H]4CCCC[C@H]4O)sc3c2)ccn1
inactive: outcome (HaCat [1]) | max response (KB-3-1) -18.3% | Potency (HACAT [3]) | Potency (CAOV3) | Potency (CASKI) | Potency (Hek293T [2])
active: Potency (HEK293) 16.4 µM

CC1CCCCN1S(=O)(=O)c1ccc(N2CCCC2=O)cc1 (centres undefined)
inactive: outcome (HEK293) | max response (HaCat [1]) -10.9% | max response (KB-3-1) -2.83% | outcome (HEK293T [4]) | Potency (C33A) | Potency (CAOV3) | Potency (CASKI) | Potency (Es-2) | Potency (HeLa) | Potency (Hek293T [2]) | Potency (JEG-3)

Cc1c(C(=O)N2CCOc3ccc(-c4ccc(N)nc4)cc3C2)ccc(S(C)(=O)=O)c1F
inactive: max response (HaCat [1]) 2.5% | Potency (JEG-3)
active: Potency (HEK293) 5.8 µM | Potency (KB-3-1) 7.31 µM | Potency (NIH3T3) 11.6 µM

Cc1cccc(-c2[nH]c(Cc3cccc(C(N)=O)c3)nc2-c2ccc3nccnc3c2)n1
inactive: outcome (HEK293) | outcome (HaCat [1]) | max response (KB-3-1) -5.51% | Potency (HACAT [3]) | outcome (HEK293T [4]) | Potency (C33A) | Potency (CASKI) | Potency (Es-2) | Potency (HeLa) | Potency (Hek293T [2]) | Potency (JEG-3)

CCOc1cc(C(=O)N2CCC(N3CCN(C)CC3)CC2)ccc1Nc1ncc2c(n1)N(C1CCCC1)c1ccccc1C(=O)N2C
inactive: max response (HaCat [1]) -1.5% | Potency (C33A) | Potency (CASKI) | Potency (Es-2) | Potency (HeLa) | Potency (Hek293T [2])
active: Potency (HEK293) 11.6 µM | Potency (KB-3-1) 23.1 µM | Potency (CAOV3) 31.6 µM

O=C(CC(c1ccccc1)c1ccccc1)N1CCN(C(c2ccccc2)c2ccccc2)CC1
active: Potency (HEK293) 20.6 µM | Potency (KB-3-1) 18.4 µM
inactive: max response (HaCat [1]) -29% | Potency (C33A) | Potency (CAOV3) | Potency (CASKI) | Potency (Es-2) | Potency (HeLa) | Potency (Hek293T [2]) | Potency (JEG-3)

Cn1cc(-c2ccc3nnc(Sc4ccc5nn(C)cc5c4)n3n2)cn1
inactive: outcome (HEK293) | max response (HaCat [1]) -20.1% | outcome (KB-3-1) | outcome (HEK293T [4]) | Potency (C33A) | Potency (CAOV3) | Potency (CASKI) | Potency (Es-2) | Potency (HeLa) | Potency (Hek293T [2]) | Potency (JEG-3)

FC(F)(F)c1cc(-c2ncn(/C=C\c3nnco3)n2)cc(C(F)(F)F)c1
active: Potency (HEK293) 3.26 µM | Potency (Es-2) 3.16 µM
inactive: max response (HaCat [1]) -20% | max response (KB-3-1) -19.3% | Potency (C33A) | Potency (CAOV3) | Potency (CASKI) | Potency (HeLa)

COc1nc2sc(C(=O)NC3CC3)c(N)c2c(C)c1Cl
inactive: max response (HEK293) -8.8% | max response (HaCat [1]) -34.1% | outcome (KB-3-1) | Potency (C33A) | Potency (CAOV3) | Potency (CASKI) | Potency (Es-2) | Potency (HeLa) | Potency (Hek293T [2]) | Potency (JEG-3)
